Vc quorum ag: inducers of Vibrio cholerae quorum light production without autoinducers, primary screen, BH1578 luxS cqsA deficient, single point. activation, % at 18.7 µM. V. cholerae BH1578 lux reporter, luminescence, 6 h. actives 0.16% (n = 350,000); in the data active means activation mostly above about 9.7%, no sharp cut-off; inconclusive means no clear call, values can overlap the other calls; inactive means mostly below about 3.7%
Bead autofluor: compound fluorescence in toxin protease inhibitor counterscreen; compound autofluorescence counterscreen, microsphere flow cytometry; active compounds read high; fluorescence intensity (no concentration beside the values); actives 3.1% (n = 360,000); AID 624483; in the data active means fluorescence intensity above about 16000; inconclusive means no clear call, values can overlap the other calls
BoNT-A LC inh2: BoNT/A light chain protease inhibitors, primary screen, biochemical, flow cytometry, MLPCN library | Botulinum neurotoxin type A light chain protease (Clostridium botulinum A str. ATCC 3502) | AID 588499, 2011 | actives 0.17% (n = 360,000) | inhibition, % at 10 µM | multiplex microsphere protease substrate cleavage; further: plate controls were buffer without enzyme for full effect and enzyme alone for no effect
Anthrax LF inh2: Bacillus anthracis LF protease inhibitors, primary screen, biochemical, multiplex microsphere, MLPCN library; actives 0.12% (n = 360,000); inhibition, % at 10 µM; multiplex microsphere protease cleavage assay; Lethal factor (Bacillus anthracis), P15917; AID 588501, 2011; further: plate controls were buffer without enzyme for full effect and enzyme alone for no effect
BoNT-F LC inh: BoNT/F light chain protease inhibitors, primary screen, biochemical, flow cytometry, MLPCN library. Botulinum neurotoxin type F light chain protease (Clostridium botulinum). Multiplex microsphere protease cleavage assay. inhibition, % at 10 µM. actives 0.22% (n = 360,000). AID 588497, 2011; in the data active means inhibition above about 35%, passing the limit was not always enough; inconclusive means no clear call, values can overlap the other calls; further: plate controls were buffer without enzyme for full effect and enzyme alone for no effect
An asterisk follows results filed as active; i = inactive; u = inconclusive; x = not tested or not shown. Sampled rows, rich in hits. Any-hit rate of the full collection: about 3.5%. Unless noted, no stated cut-off is given here; in the data, active means inhibition above about 30%; inconclusive means no clear call, values can overlap the other calls; inactive means below that.

SMILES	Vc quorum ag	Bead autofluor	BoNT-A LC inh2	Anthrax LF inh2	BoNT-F LC inh
O=C(O)c1ccc2c(c1)C(=O)N(Cc1ccc3c(c1)OCO3)C2=O	-7.1	23047*	0.2	-1.9	0.2
COc1cc(C(=O)NN=Cc2ccc(N(C)C)cc2)cc(OC)c1OC	i	3437	0.0	-1.3	-6.1
CC(OC(=O)C1CCCO1)C(=O)NC1CCCC1 (configuration not stated)	i	19071*	0.8	0.2	-2.1
CC(=O)NC1(C(F)(F)F)NC(=O)N(C2CCCCC2)C1=O (configuration not stated)	i	22952*	-0.3	-0.6	3.0
CCSc1nnc(-c2cccc(S(=O)(=O)N(CC)CC)c2)n1Cc1ccccc1	i	16031	u	-2.2	-3.0
O=C(CSc1nnc2c(n1)[nH]c1ccccc12)Nc1cccc(S(=O)(=O)N2CCOCC2)c1	-0.4	3761	1.6	-5.0	-3.5
CCOc1ccc(NC(=O)CSc2nc3ccccc3c(=O)n2CCNC(C)=O)cc1	-5.9	20012*	1.7	-1.0	2.2
COc1ccc(CCN2CC(C(=O)N3CCN(C(C)=O)CC3)CCC2=O)cc1 (configuration not stated)	i	4098	1.4	0.0	12.6
COc1ccc(N(CC(=O)NCc2ccc(Cl)cc2)S(=O)(=O)c2c(C)noc2C)cc1	3.4	5415	0.3	-3.0	6.7
CC1CCN(S(=O)(=O)c2ccc(-c3nnc(SCc4cccnc4)o3)cc2)CC1	i	23932*	-1.3	-2.0	-2.9
CCOC(=O)c1cc(CC)sc1NC(=O)C1CC(=O)NN1Cc1ccccc1 (configuration not stated)	-2.0	2989	-1.2	-0.9	-8.0
Cc1ccc(NC(=O)C(C)N2CCCC2)cc1Cl (configuration not stated)	-0.3	2108	-0.7	-1.4	-5.6
COc1ccc(C2SCC(=O)Nc3c2c(=O)[nH]n3C2CCCCCC2)cc1OC (configuration not stated)	3.6	18575*	u	-8.8	2.6
O=C(CN1CCN(S(=O)(=O)c2ccccc2)CC1)Nc1ccc2c(c1)CCC2	-0.3	2622	0.2	-3.0	0.8
COc1cc(C2Nc3cc(Cl)c(S(N)(=O)=O)cc3S(=O)(=O)N2)cc(OC)c1OC (configuration not stated)	i	3286	-0.6	-2.9	-4.4
CC(C)CCN=Cc1c(O)n(-c2ccccc2)c(=O)c2ccccc12	i	22931*	u	-1.3	1.4
Cc1nc(-c2cccs2)ccc1C(=O)O	1.6	4068	0.7	-3.5	-1.8
CCOC(=O)c1cccc(NC(=O)Cn2cnc3c2c(=O)n(C)c(=O)n3C)c1	i	20236*	u	-0.2	-2.7
Cc1ccc(-c2nnn(Cc3nc4ccccc4s3)n2)cc1	i	21007*	4.6	2.0	4.1
Cc1ccc(C(=O)CN2CCN(c3ccccn3)CC2)c(C)c1	i	4308	-4.1	-4.0	-18.5
COc1ccc(-c2ccnc3nc(N4CCN(c5ccccc5)CC4)nn23)cc1	-1.4	22429*	u	-11.1	-2.3
COC(=O)c1ccc(/C=N/NC(=O)C2CC(=O)N(c3ccc(OC)cc3)C2)cc1 (configuration not stated)	-0.2	6298	-2.2	-1.2	-4.7
COC(=O)CCc1c(C)c(C#N)c2nc3ccccc3n2c1N1CCCC1	-0.1	22382*	2.7	0.3	2.7
CCNC(=S)NNC(=O)c1cc(CC(C)C)nc2ccccc12	i	22680*	u	-0.3	1.0
CCOC(=O)C(CCSC)NC(=O)CN (configuration not stated)	-1.3	22429*	0.2	-1.0	-2.2
SMILES	Vc quorum ag	Bead autofluor	BoNT-A LC inh2	Anthrax LF inh2	BoNT-F LC inh
C#CCn1c(S(=O)(=O)Cc2ccccc2Cl)nc(-c2ccccc2)c1-c1ccccc1	0.9	11876	-1.4	-4.1	-14.0
CCCC(C(=O)NCCc1ccc(S(N)(=O)=O)cc1)c1ccccc1 (configuration not stated)	i	3783	-0.4	2.7	1.8
CCn1nc(NS(=O)(=O)c2ccccc2)c2cc3cccc(C)c3nc21	i	19546*	u	-8.4	0.8
C[C@@H]1CN([C@H](C)CO)C(=O)CCCn2cc(nn2)CO[C@H]1CN(C)C(=O)C1CC1	i	2850	0.0	-6.2	5.1
COc1cc(OC)cc(C(=O)NC(=S)Nc2ccc(Cl)c(C(=O)O)c2)c1	7.1	24431*	-2.4	-0.4	-2.0
COc1ccc(S(=O)(=O)n2cnc3ccccc32)cc1	0.9	3383	-0.6	13.1	-13.4
Cc1ccc(C(C(=O)NC2CCCCC2)N(C(=O)c2csnn2)C2CC2)cc1 (configuration not stated)	-1.2	3773	-0.7	8.6	7.4
CCn1cnc2c1c(=O)n(CC(=O)OC)c(=O)n2Cc1ccccc1	0.5	4145	-2.5	-6.2	-20.8
O=C(CSc1nc2sc3c(c2c(=O)n1-c1ccccc1)CCCC3)NCc1ccco1	-0.2	4174	-0.6	-13.2	-5.3
Cn1c(CN2CCCCC2)nc2cc(NC(=O)c3ccc(F)cc3)ccc21	-0.4	10523	0.0	-6.6	-2.0
CC(=O)c1cccc(NC(=O)c2cc(-c3ccc(F)cc3)on2)c1	0.8	19126*	5.9	-0.6	6.5
Cc1ncsc1CCC(=O)N1CCCC(C(=O)c2ccc3c(c2)OCO3)C1 (configuration not stated)	i	4310	-0.1	-1.4	-3.8
CCOc1cc(N2CCOCC2)c(OCC)cc1NC(=O)COC(=O)/C=C/c1ccc(OC(F)F)cc1	i	5715	-3.4	-6.0	-7.2
CCN(CC)CCNC(=O)NC1CCCCC1	i	22854*	u	0.3	-3.6
CCOc1ccc(-c2cc(CCCC(=O)NCCc3ccccc3)no2)cc1	-0.4	3902	0.2	-0.6	1.8
CC(C)CCNC(=O)c1c(N)n(Cc2ccc3c(c2)OCO3)c2nc3ccccc3nc12	-0.6	10113	20.6	5.2	1.1
O=C(COC(=O)c1cncc(Br)c1)NC1CCCCCC1	i	4808	31.2*	25.2	1.9
COc1ccccc1NC(=O)Cc1noc(CSc2cccc[n+]2[O-])n1	i	2684	-0.2	-0.9	-1.3
C(=N\n1cnnc1)/c1cccn1-c1ccccc1	i	16775*	-1.5	-2.0	-4.3
O=C(Nc1ccccc1-c1ccccc1)C1CCCN(c2ncccn2)C1 (configuration not stated)	-0.4	16368*	-0.2	-2.5	-2.0
COc1ccc(/C(C)=N/NC(=O)CNC(=O)Cc2ccccc2)c(OC)c1	i	3753	2.2	20.9	38.5*
COc1ccccc1C(=O)C1Nc2ccccc2-c2nnc(SC)nc2O1 (configuration not stated)	-11.5	21854*	3.8	1.9	7.3
CCOC(=O)CSc1ncc(OC)c(Sc2ccc(Cl)cc2)n1	i	21505*	u	-16.3	0.3
O=C(OC1CSc2nc3ccccc3n2C1)c1ccco1 (configuration not stated)	i	21891*	1.0	-4.6	-0.3
Cc1cc(-c2nnc(SCC(=O)Nc3ccc(Br)cc3F)n2N)n[nH]1	-0.4	5080	2.0	0.4	1.2

Compound activity as filed in PubChem.
